Residue numbers refer to the chain shown, from its start.

The values that follow come from paper PMC9838217, “Structure of SALL4 zinc finger domain reveals link between AT-rich DNA binding and Okihiro syndrome”.

Common to all, as to assay: HT-SELEX; high values mean tight binding
Holding throughout (conditions): protein: recombinant; vector His6-GST; dsDNA, one strand shown

The target of one assay is T1, SALL4 ZFC4 WT (HT-SELEX) (Mus musculus, UniProt Q8BX22 870-940).
T1 sequence: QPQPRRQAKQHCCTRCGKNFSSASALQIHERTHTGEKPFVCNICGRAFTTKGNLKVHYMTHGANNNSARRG
In outline: (§1)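 Each canonical k-mer's binding signal is its read fraction expressed as fold change over the initial random library. Reads came from MiSeq sequencing, scanned for 6-mers, after up to 6 triplicate cycles in which purified recombinant mouse SALL4 zinc finger cluster 4 (residues 870–940, 1 µg) bound library DNA (1.5 µg first cycle, 200 ng later) in 100 µl of 10 mM Tris–HCl pH 7.5, 50 mM NaCl, poly(dI-dC), DTT for 10 min at room temperature. Complexes were then Ni2+ bead-captured, washed, PCR-amplified and reselected.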

For assay [1], the target named is T2, SALL4 ZFC4 R900W (HT-SELEX) (Mus musculus, UniProt Q8BX22 870-940, R900W).
T2 sequence: T1 sequence with R31W
In outline:
as §1

In assay [2] the target is T3, SALL4 ZFC4 G921D (HT-SELEX) (Mus musculus, UniProt Q8BX22 870-940, G921D).
T3 sequence: T1 sequence with G52D
In outline: as §1

Regarding GATCAA, the binding signal in the assay with SALL4 ZFC4 WT (HT-SELEX) is 1.21 ± 0.0612 fold-change vs cycle 0; in assay [1] it was 1.36 ± 0.014 fold-change vs cycle 0.

As for ATGAGC, the binding signal in the assay with SALL4 ZFC4 WT (HT-SELEX) was found to be 0.659 ± 0.0207 fold-change vs cycle 0; in assay [1], 0.736 ± 0.0172 fold-change vs cycle 0; in assay [2] it was 0.836 ± 0.0347 fold-change vs cycle 0.

Turning to GATTCA, the values for the binding signal (with SALL4 ZFC4 WT (HT-SELEX); in assay [1]; in assay [2]) were 1.35 ± 0.0551 fold-change vs cycle 0, 1.38 ± 0.0852 fold-change vs cycle 0 and 1.33 ± 0.0688 fold-change vs cycle 0, respectively.

Take CGGTAA: the binding signal with SALL4 ZFC4 WT (HT-SELEX) turned out to be 0.676 ± 0.0195 fold-change vs cycle 0; in assay [1] it was 0.74 ± 0.026 fold-change vs cycle 0; in assay [2], 0.792 ± 0.0302 fold-change vs cycle 0.

As for ATGCAT, the values for the binding signal (in the assay with SALL4 ZFC4 WT (HT-SELEX); in assay [1]; in assay [2]) were 1.33 ± 0.0832 fold-change vs cycle 0, 1.27 ± 0.0798 fold-change vs cycle 0 and 1.26 ± 0.0876 fold-change vs cycle 0, respectively.

On to ACATAC, for which the binding signal in the assay with SALL4 ZFC4 WT (HT-SELEX) stood at 1.3 ± 0.0628 fold-change vs cycle 0; in assay [1], 1.4 ± 0.0493 fold-change vs cycle 0; in assay [2] it was 1.33 ± 0.0922 fold-change vs cycle 0.

For the sequence AATCAG, the binding signal with SALL4 ZFC4 WT (HT-SELEX) is 1.32 ± 0.0871 fold-change vs cycle 0; in assay [1], 1.38 ± 0.0901 fold-change vs cycle 0.

For GTGCTA, the binding signal was found to be 0.592 ± 0.0163 fold-change vs cycle 0 with SALL4 ZFC4 WT (HT-SELEX), 0.69 ± 0.007 fold-change vs cycle 0 in assay [1] and 0.796 ± 0.0354 fold-change vs cycle 0 in assay [2].

Consider ACTTCA, for which the values for the binding signal (in the assay with SALL4 ZFC4 WT (HT-SELEX); in assay [1]) were 1.4 ± 0.0494 fold-change vs cycle 0 and 1.53 ± 0.0862 fold-change vs cycle 0, respectively.

With ATCTAA, the binding signal came to 2.02 ± 0.105 fold-change vs cycle 0 in the assay with SALL4 ZFC4 WT (HT-SELEX), 2.01 ± 0.101 fold-change vs cycle 0 in assay [1] and 1.83 ± 0.191 fold-change vs cycle 0 in assay [2].

As for AAACCG, the binding signal was 0.532 ± 0.0183 fold-change vs cycle 0 with SALL4 ZFC4 WT (HT-SELEX), 0.604 ± 0.0163 fold-change vs cycle 0 in assay [1] and 0.705 ± 0.0593 fold-change vs cycle 0 in assay [2].

For CTCTTC, the values for the binding signal (in the assay with SALL4 ZFC4 WT (HT-SELEX); in assay [1]) were 1.02 ± 0.0449 fold-change vs cycle 0 and 1.24 ± 0.0397 fold-change vs cycle 0, respectively.

Consider CCGTAA, for which the binding signal with SALL4 ZFC4 WT (HT-SELEX) is 0.687 ± 0.0267 fold-change vs cycle 0; in assay [1], 0.78 ± 0.0395 fold-change vs cycle 0; in assay [2], 0.825 ± 0.0254 fold-change vs cycle 0.

Take AGCATA: the binding signal was 1.26 ± 0.0848 fold-change vs cycle 0 with SALL4 ZFC4 WT (HT-SELEX) and 1.27 ± 0.0243 fold-change vs cycle 0 in assay [1].

Regarding ACTAGG, the binding signal in the assay with SALL4 ZFC4 WT (HT-SELEX) worked out at 0.871 ± 0.0329 fold-change vs cycle 0; in assay [1] it was 1.01 ± 0.0248 fold-change vs cycle 0.

As for TTGCAA, the figures for the binding signal (in the assay with SALL4 ZFC4 WT (HT-SELEX); in assay [1]; in assay [2]) were 1.13 ± 0.0202 fold-change vs cycle 0, 1.09 ± 0.0477 fold-change vs cycle 0 and 1.146 ± 0.00914 fold-change vs cycle 0, respectively.

In the case of AAGGAT, the binding signal in the assay with SALL4 ZFC4 WT (HT-SELEX) was determined as 1.54 ± 0.0522 fold-change vs cycle 0; in assay [1] it was 1.72 ± 0.118 fold-change vs cycle 0.

Take AAGGTA: the figures for the binding signal (in the assay with SALL4 ZFC4 WT (HT-SELEX); in assay [1]) were 1.42 ± 0.048 fold-change vs cycle 0 and 1.59 ± 0.0717 fold-change vs cycle 0, respectively.

Regarding GTTACA, the results for the binding signal (in the assay with SALL4 ZFC4 WT (HT-SELEX); in assay [1]; in assay [2]) were 1.35 ± 0.0329 fold-change vs cycle 0, 1.46 ± 0.0565 fold-change vs cycle 0 and 1.37 ± 0.0864 fold-change vs cycle 0, respectively.

In the case of AGTTGG, the binding signal with SALL4 ZFC4 WT (HT-SELEX) amounted to 0.73 ± 0.0169 fold-change vs cycle 0; in assay [1], 0.834 ± 0.0159 fold-change vs cycle 0; in assay [2], 0.883 ± 0.0279 fold-change vs cycle 0.

As to AATCCT, the binding signal with SALL4 ZFC4 WT (HT-SELEX) was determined as 1.47 ± 0.0694 fold-change vs cycle 0; in assay [1] it was 1.58 ± 0.0929 fold-change vs cycle 0.

For AGGTAA, the binding signal in the assay with SALL4 ZFC4 WT (HT-SELEX) amounted to 1.45 ± 0.0617 fold-change vs cycle 0; in assay [1], 1.58 ± 0.118 fold-change vs cycle 0.

Turning to CATGAA, the results for the binding signal (with SALL4 ZFC4 WT (HT-SELEX); in assay [1]) were 1.36 ± 0.0383 fold-change vs cycle 0 and 1.4 ± 0.0692 fold-change vs cycle 0, respectively.

As to AACTGA, the binding signal with SALL4 ZFC4 WT (HT-SELEX) worked out at 1.35 ± 0.0349 fold-change vs cycle 0; in assay [1] it was 1.44 ± 0.0702 fold-change vs cycle 0.

As to GAAAAC, the binding signal with SALL4 ZFC4 WT (HT-SELEX) was 1.08 ± 0.0562 fold-change vs cycle 0; in assay [1], 1.19 ± 0.062 fold-change vs cycle 0.

As for CCCCTC, the binding signal in the assay with SALL4 ZFC4 WT (HT-SELEX) amounted to 0.31 ± 0.0217 fold-change vs cycle 0; in assay [1], 0.35 ± 0.0216 fold-change vs cycle 0; in assay [2], 0.456 ± 0.0591 fold-change vs cycle 0.

For the sequence GAGGAA, the values for the binding signal (with SALL4 ZFC4 WT (HT-SELEX); in assay [1]) were 0.874 ± 0.0788 fold-change vs cycle 0 and 1.03 ± 0.0537 fold-change vs cycle 0, respectively.

Take ATGTAG: the binding signal with SALL4 ZFC4 WT (HT-SELEX) is 1.34 ± 0.0549 fold-change vs cycle 0; in assay [1], 1.41 ± 0.0727 fold-change vs cycle 0.

Consider AAGATG, for which the binding signal was found to be 1.395 ± 0.00326 fold-change vs cycle 0 in the assay with SALL4 ZFC4 WT (HT-SELEX) and 1.5 ± 0.0687 fold-change vs cycle 0 in assay [1].

Consider CGGTCA, for which the binding signal was 0.331 ± 0.0331 fold-change vs cycle 0 in the assay with SALL4 ZFC4 WT (HT-SELEX), 0.405 ± 0.0336 fold-change vs cycle 0 in assay [1] and 0.52 ± 0.0692 fold-change vs cycle 0 in assay [2].

In the case of AGTCTG, the binding signal in the assay with SALL4 ZFC4 WT (HT-SELEX) was found to be 0.76 ± 0.0287 fold-change vs cycle 0; in assay [1], 0.869 ± 0.0157 fold-change vs cycle 0; in assay [2], 0.92 ± 0.0107 fold-change vs cycle 0.

AACTAG: the binding signal worked out at 1.31 ± 0.0615 fold-change vs cycle 0 with SALL4 ZFC4 WT (HT-SELEX) and 1.4 ± 0.0768 fold-change vs cycle 0 in assay [1].

For the sequence CCTATA, the binding signal in the assay with SALL4 ZFC4 WT (HT-SELEX) is 1.35 ± 0.0444 fold-change vs cycle 0; in assay [1], 1.4 ± 0.0411 fold-change vs cycle 0.

With AAGGGT, the binding signal in the assay with SALL4 ZFC4 WT (HT-SELEX) was 0.858 ± 0.0423 fold-change vs cycle 0; in assay [1], 1.01 ± 0.023 fold-change vs cycle 0.

Turning to AAACGA, in the assay with SALL4 ZFC4 WT (HT-SELEX), the binding signal was found to be 1.06 ± 0.0291 fold-change vs cycle 0.
